# According to PubChem BioAssay:
# Unmarked numbers belong to inactive results.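 How the source made its calls: active means viability at or below 10% of carrier control in both of two separate runs; inconclusive means viability at or below 10% in only one of the two runs; inactive means the rest.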
# Assay: SK-BR-3 cell growth inhibitors, pilot screen, 24 h, human (AID 572);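 further: compound exposure lasted between 18 and 24 h rather than exactly 24 h; 100% = carrier-treated control wells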
# Details: SK-BR-3 viability, CellTiter-Glo luminescence, at 10 µM, hits give low values
row,Structure (SMILES),viability [%]
1,Cc1cccn2c(=O)c3cc(C(=O)NC4CCCC4)c(=N)n(C4CCCC4)c3nc12,107
2,Cc1ccc(Cl)cc1N1CCN(C(=O)c2cn(C)c(=O)c3c2c2ccccc2n3C)CC1,94
3,Cc1cc(C)c2ccc(N)nc2c1O,87.5
4,CCC(=O)Oc1ccc(C(CC)C(CC)c2ccc(OC(=O)CC)cc2)cc1 (stereo unspecified),112
5,Cc1ccc2[nH]c3c(c2c1)CN(C(=O)CN1CCN(c2cccc(C)c2C)CC1)CC3,79
6,CN1CCN(C2=Nc3cc(Cl)ccc3Nc3ccccc32)CC1,94
7,COc1ccccc1NC(=O)c1oc2ccccc2c1NC(=O)c1cc(OC)c(OC)c(OC)c1,56.5
8,CCOC(=O)c1cc(-c2ccc(Cl)s2)nc2c1c(C)nn2C,66.5
9,O=C(O)c1ccc2c3c(ncnc13)-c1ccccc1C2=O,60.5
10,COc1cc2nc(N3CCN(C(=O)c4ccco4)CC3)nc(N)c2cc1OC,53
11,Cc1nnc(NCc2n[nH]c(=O)c3ccccc23)c2ccccc12,72
12,CCN(CC)S(=O)(=O)c1ccc2[nH]cc(C(=O)NCCC3=CCCCC3)c(=O)c2c1,138
13,CCCCn1c(SCc2ccc(Cl)cc2)nc2c1c(=O)[nH]c(=O)n2C,80
14,O=C(CNCCC1=CCCCC1)Nc1ccccc1N1CCCCC1,102
15,COc1cc2c(C#N)c(N3CCN(c4ccccc4OC)CC3)nc(N)c2c(N)n1,110
16,COc1ccc(Cl)cc1C(=O)NCCc1ccc(S(=O)(=O)NC(=O)NC2CCCCC2)cc1,116
